Measured values as given in the supplement of paper PMC8728848.
About 410 targets per protein were measured; listed, in parts, are those with the strongest signals and a random draw of the rest.

B1: NakA (Mycobacterium tuberculosum) (protein)
chain: SVVKPTKVTVFSPDGGADNPGEADLAIDGNPATSWKTDIYTDPVPFPSFKNGVGLMLQLPQATVVGTVAIDVASTGTKVEIRSASTPTPATLEDTAVLTSATALRPGHNTISVEAAAPTSNLLVWISTLGTTDGKSQADISEITIYAASD
B2: F17eG (Escherichia coli), Q9RH92 (protein)
chain: MTNFYKVFLAVFILVCCNISHAAVSFIGSTENDVGPSQSSYSRTHAMDNLPFVYNTGYNIGYQNANVWRISGGFCVGLDGKVDLPVVGSLDGQSIYGLTEEVGLLIWMGDTNYSRGTAMSGNSWENVFSGWCVGNYVSTQGLSVHVRPVILKRNSSAQYSVQKTSIGSIRMRPYNGSSAGSVQTTVNFSLNPFTLNDTVTSCRLLTPSAVNVSLAAISAGQLPSSGDEVVAGTTSLKLQCDAGVTVWATLTDATTPSNRSDILTLTGASTATGVGLRIYKNTDSTPLKFGPDSPVKGNENQWQLSTGTETSPSVRLYVKYVNTGEGINPGTVNGISTFTFSYQ

Columns and labels:
Assay in all cases: glycan array binding signal (z-score within array); higher = stronger binding
Settings in all cases: glycan notation: IUPAC condensed, linker removed
[1] = biological target: Fuc(a1-2)Gal(b1-4)GlcNAc(b1-3)Gal(b1-4)GlcNAc(b1-3)Gal(b1-4)GlcNAc
How it was run: (§1)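 The binding signal is a Z-score computed within each array and averaged over linkers. Arrays of the same protein sequence at different concentrations or buffers were also averaged together. Data originate from 3228 arrays in the Consortium for Functional Glycomics database, kept only where the protein sequence was available.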

[2] = biological target: Fuc(a1-2)Gal(b1-4)[Fuc(a1-3)]GalNAc(b1-3)Gal(b1-4)[Fuc(a1-3)]GlcNAc
How it was run: as §1

[3] = biological target: Fuc(a1-2)Gal(b1-4)[Fuc(a1-3)]GalNAc(b1-3)Gal(b1-4)[Fuc(a1-3)]GlcNAc(b1-3)Gal(b1-4)[Fuc(a1-3)]GalNAc
How it was run: as §1

[4] = biological target: Fuc(a1-2)Gal(b1-4)[Fuc(a1-3)]GlcNAc
How it was run: as §1

Fuc(a1-2)[Gal(a1-3)]Gal = biological target: Fuc(a1-2)[Gal(a1-3)]Gal
How it was run: as §1

[5] = biological target: Fuc(a1-2)[Gal(a1-3)]Gal(b1-4)[Fuc(a1-3)]GlcNAc
How it was run: as §1

[6] = biological target: Fuc(a1-2)[GalNAc(a1-3)]Gal
How it was run: as §1

Fuc(a1-3)GlcNAc = biological target: Fuc(a1-3)GlcNAc
How it was run: as §1

[7] = biological target: Fuc(a1-3)[Gal(b1-4)]GlcNAc
How it was run: as §1

Gal(a1-2)Gal = biological target: Gal(a1-2)Gal
How it was run: as §1

[8] = biological target: Gal(b1-3)[Neu5Ac(a2-6)]GalNAc
How it was run: as §1

[9] = biological target: Gal(b1-3)[Neu5Ac(b2-6)]GlcNAc
How it was run: as §1

[10] = biological target: Gal(b1-4)GlcNAc(b1-2)Man(a1-3)[Gal(b1-4)GlcNAc(b1-2)Man(a1-6)]Man(b1-4)GlcNAc(b1-4)GlcNAc
How it was run: as §1

[11] = biological target: Gal(b1-4)GlcNAc(b1-3)Gal(b1-4)GlcNAc(b1-3)Gal(b1-4)GlcNAc
How it was run: as §1

[12] = biological target: Gal(b1-4)GlcNAc(b1-3)[Gal(b1-4)GlcNAc(b1-6)]GalNAc
How it was run: as §1

[13] = biological target: Gal(b1-4)GlcNAc(b1-6)[Gal(b1-3)]GalNAc
How it was run: as §1

Gal6S(b1-4)Glc6S = biological target: Gal6S(b1-4)Glc6S
How it was run: as §1

GalNAc(b1-4)GlcNAc = biological target: GalNAc(b1-4)GlcNAc
How it was run: as §1

GlcNAc(b1-3)GalNAc = biological target: GlcNAc(b1-3)GalNAc
How it was run: as §1

Kdn(a2-3)Gal(b1-4)GlcNAc = biological target: Kdn(a2-3)Gal(b1-4)GlcNAc
How it was run: as §1

[14] = biological target: Neu5Ac(a2-3)Gal(b1-4)[Fuc(a1-3)]GlcNAc
How it was run: as §1

[15] = biological target: Neu5Gc(a2-3)Gal(b1-3)GlcNAc
How it was run: as §1

Fuc(a1-2)GlcNAc = biological target: Fuc(a1-2)GlcNAc
How it was run: as §1

Fuc(b1-3)GlcNAc = biological target: Fuc(b1-3)GlcNAc
How it was run: as §1

Gal(a1-3)GalNAc = biological target: Gal(a1-3)GalNAc
How it was run: as §1

Gal(a1-4)Gal(b1-4)Glc = biological target: Gal(a1-4)Gal(b1-4)Glc
How it was run: as §1

[16] = biological target: Gal(b1-3)[GlcNAc(b1-6)]GalNAc
How it was run: as §1

GalNAc(b1-3)GalNAc = biological target: GalNAc(b1-3)GalNAc
How it was run: as §1

GlcNAc(b1-3)Gal(b1-4)Glc = biological target: GlcNAc(b1-3)Gal(b1-4)Glc
How it was run: as §1

[17] = biological target: GlcNAc(b1-3)[GlcNAc(b1-6)]GlcNAc(b1-4)GlcNAc
How it was run: as §1

[18] = biological target: GlcNAc(b1-4)GlcNAc(b1-4)GlcNAc
How it was run: as §1

Man(a1-2)Man(a1-3)Man = biological target: Man(a1-2)Man(a1-3)Man
How it was run: as §1

[19] = biological target: Neu5Ac(a2-3)Gal(b1-3)[Fuc(a1-4)]GlcNAc(b1-3)Gal(b1-4)[Fuc(a1-3)]GlcNAc
How it was run: as §1

[20] = biological target: Neu5Ac(a2-3)[Neu5Ac(a2-6)]GalNAc
How it was run: as §1

Row | Binder | glycan array binding signal (z-score) [1] | glycan array binding signal (z-score) [2] | glycan array binding signal (z-score) [3] | glycan array binding signal (z-score) [4] | glycan array binding signal (z-score) (Fuc(a1-2)[Gal(a1-3)]Gal) | glycan array binding signal (z-score) [5] | glycan array binding signal (z-score) [6] | glycan array binding signal (z-score) (Fuc(a1-3)GlcNAc) | glycan array binding signal (z-score) [7] | glycan array binding signal (z-score) (Gal(a1-2)Gal) | glycan array binding signal (z-score) [8] | glycan array binding signal (z-score) [9] | glycan array binding signal (z-score) [10] | glycan array binding signal (z-score) [11] | glycan array binding signal (z-score) [12] | glycan array binding signal (z-score) [13] | glycan array binding signal (z-score) (Gal6S(b1-4)Glc6S) | glycan array binding signal (z-score) (GalNAc(b1-4)GlcNAc) | glycan array binding signal (z-score) (GlcNAc(b1-3)GalNAc) | glycan array binding signal (z-score) (Kdn(a2-3)Gal(b1-4)GlcNAc) | glycan array binding signal (z-score) [14] | glycan array binding signal (z-score) [15] | glycan array binding signal (z-score) (Fuc(a1-2)GlcNAc) | glycan array binding signal (z-score) (Fuc(b1-3)GlcNAc) | glycan array binding signal (z-score) (Gal(a1-3)GalNAc) | glycan array binding signal (z-score) (Gal(a1-4)Gal(b1-4)Glc) | glycan array binding signal (z-score) [16] | glycan array binding signal (z-score) (GalNAc(b1-3)GalNAc) | glycan array binding signal (z-score) (GlcNAc(b1-3)Gal(b1-4)Glc) | glycan array binding signal (z-score) [17] | glycan array binding signal (z-score) [18] | glycan array binding signal (z-score) (Man(a1-2)Man(a1-3)Man) | glycan array binding signal (z-score) [19] | glycan array binding signal (z-score) [20]
1 | B1 | 2.46 | 1.53 | 2.85 | 2.46 | 0.037 | 2.29 | 0.057 | 3.17 | -0.303 | -0.019 | -0.457 | -0.353 | -0.5 | -0.502 | -0.414 | -0.553 | -0.213 | -0.305 | -0.001 | -0.507 | -0.418 | -0.404 |  |  |  |  |  |  |  |  |  |  |  | 
2 | B2 | -0.298 |  |  |  |  |  |  |  |  |  |  |  |  |  |  | -0.31 |  |  |  |  |  |  | -0.176 | -0.315 | -0.302 | -0.293 | 4.13 | 4.3 | 4.59 | 4.3 | 0.197 | -0.302 | -0.097 | -0.208
